Source: PubChem BioAssay
Unmarked numbers belong to inactive results. For some of these results: Measured potencies and affinities stand elsewhere. Activity calls are given as the source filed them. Unless noted, how the calls were made is not given here.

Experiments:
[1] = antimalarial activity against Dd2 strain (AID 2302;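 active means growth inhibition above 50% at the single 2 µM test dose, taken to imply half-maximal potency below 2 µM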;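 further: 0% = DMSO untreated growth and 100% = chloroquine plus artemisinin killed control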); conditions: P. falciparum Dd2 in RBCs, LDH growth readout, 72 h; at 2 µM; stronger effect = higher value
[2] = human hepatoma cell viability loss – ATP luminescence, cytotoxicity control for P. falciparum antimalarial project, primary screen (AID 2303;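 active means inhibition above 50%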;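 further: 0% = DMSO wells and 100% = digitonin-killed cells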); conditions: HepG2 viability, 24-48 h, at 10 µM, stronger effect = higher value
[3] = biological target: L-lactate dehydrogenase (Plasmodium falciparum (isolate CDC / Honduras)) (UniProt Q27743); assay: PfLDH activity inhibition – cell lysate, 3D7 strain, counter-screen for P. falciparum growth inhibition project (AID 2304);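 further: 0% = vehicle and 100% = reference inhibitor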; conditions: P. falciparum 3D7 crude extract, LDH APAD/NBT absorbance; at 2 µM; stronger effect = higher value
[4] = inhibition of 3D7 malaria parasite growth – strain 3D7 (AID 2306);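 further: 0% = DMSO wells and 100% = chloroquine plus artemisinin control wells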; conditions: P. falciparum 3D7 erythrocytic growth, LDH absorbance, 72 h; at 2 µM; stronger effect = higher value
[5] = biological target: Calcium-dependent protein kinase 1 (Plasmodium falciparum (isolate 3D7)) (UniProt P62344); assay: PfCDPK1 kinase inhibitors, biochemical, TCAMS library (AID 1159585; cut-off not given, nearly all actives have IC50 up to about 0.98 µM;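 further: inhibitors leave more ATP so luminescence rises with inhibition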); conditions: recombinant PfCDPK1, Kinase-Glo ATP depletion luminescence
[6] = biological target: Plasmodium falciparum protein kinase 6 (PK6, PF3D7_1337100) (UniProt Q8IDW1); assay: PfPK6 kinase inhibitors, biochemical, TCAMS library (AID 1159586); conditions: recombinant PfPK6, Kinase-Glo ATP depletion luminescence
[7] = biological target: Protein kinase 7 (PK7), Plasmodium falciparum 3D7 (PF3D7_0213400) (UniProt Q7YTF7); assay: inhibition of Plasmodium PK7 catalytic activity – biochemical, TCAMS antimalarial set, Kinase-Glo luminescence (AID 1159587); conditions: recombinant PfPK7, Kinase-Glo ATP depletion luminescence
[8] = biological target: Calcium-dependent protein kinase 4 (Plasmodium falciparum (isolate 3D7)) (UniProt Q8IBS5); assay: PfCDPK4 kinase inhibitors, biochemical, TCAMS library (AID 1159588; cut-off not given, nearly all actives have IC50 up to about 0.91 µM); conditions: recombinant PfCDPK4, Kinase-Glo ATP depletion luminescence
Sequence of Calcium-dependent protein kinase 4 (Plasmodium falciparum (isolate 3D7)) (Q8IBS5 whole entry, looked up): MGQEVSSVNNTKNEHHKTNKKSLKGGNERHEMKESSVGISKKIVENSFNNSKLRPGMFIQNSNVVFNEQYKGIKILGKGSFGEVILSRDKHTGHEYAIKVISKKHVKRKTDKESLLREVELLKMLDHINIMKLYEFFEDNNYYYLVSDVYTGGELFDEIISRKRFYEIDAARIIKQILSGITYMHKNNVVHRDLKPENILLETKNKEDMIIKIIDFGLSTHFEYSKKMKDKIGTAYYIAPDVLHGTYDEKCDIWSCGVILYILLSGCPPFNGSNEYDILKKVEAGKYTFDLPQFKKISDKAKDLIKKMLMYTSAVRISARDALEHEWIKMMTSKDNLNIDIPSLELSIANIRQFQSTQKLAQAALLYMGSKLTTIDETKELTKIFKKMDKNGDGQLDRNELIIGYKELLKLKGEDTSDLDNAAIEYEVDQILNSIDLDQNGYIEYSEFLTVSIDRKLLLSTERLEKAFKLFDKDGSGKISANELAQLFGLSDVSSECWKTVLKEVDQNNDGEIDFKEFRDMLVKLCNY

Sequence of Calcium-dependent protein kinase 1 (Plasmodium falciparum (isolate 3D7)) (P62344 whole entry, looked up): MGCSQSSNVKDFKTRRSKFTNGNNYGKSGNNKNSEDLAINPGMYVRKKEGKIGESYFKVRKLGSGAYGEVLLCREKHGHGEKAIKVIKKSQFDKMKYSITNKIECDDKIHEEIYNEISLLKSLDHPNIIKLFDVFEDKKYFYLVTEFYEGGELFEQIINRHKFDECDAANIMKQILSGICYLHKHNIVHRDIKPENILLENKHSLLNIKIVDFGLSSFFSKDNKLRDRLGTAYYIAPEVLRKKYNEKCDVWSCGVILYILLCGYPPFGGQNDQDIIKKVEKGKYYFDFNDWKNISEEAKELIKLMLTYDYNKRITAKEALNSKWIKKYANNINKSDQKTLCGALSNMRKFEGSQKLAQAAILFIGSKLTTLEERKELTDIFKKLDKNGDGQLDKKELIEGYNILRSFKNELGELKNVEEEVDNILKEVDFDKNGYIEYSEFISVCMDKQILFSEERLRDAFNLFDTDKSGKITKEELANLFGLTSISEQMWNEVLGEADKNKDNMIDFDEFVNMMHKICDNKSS
Sequence of Plasmodium falciparum protein kinase 6 (PK6, PF3D7_1337100) (Q8IDW1 1-305): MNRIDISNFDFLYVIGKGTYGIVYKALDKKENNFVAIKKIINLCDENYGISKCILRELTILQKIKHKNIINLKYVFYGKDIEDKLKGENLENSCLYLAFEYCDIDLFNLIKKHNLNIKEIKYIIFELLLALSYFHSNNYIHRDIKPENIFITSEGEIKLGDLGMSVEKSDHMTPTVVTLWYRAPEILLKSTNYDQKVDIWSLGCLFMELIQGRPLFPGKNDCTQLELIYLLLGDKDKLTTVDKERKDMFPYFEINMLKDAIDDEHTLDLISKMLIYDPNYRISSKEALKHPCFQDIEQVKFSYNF
Sequence of Protein kinase 7 (PK7), Plasmodium falciparum 3D7 (PF3D7_0213400) (Q7YTF7 1-343): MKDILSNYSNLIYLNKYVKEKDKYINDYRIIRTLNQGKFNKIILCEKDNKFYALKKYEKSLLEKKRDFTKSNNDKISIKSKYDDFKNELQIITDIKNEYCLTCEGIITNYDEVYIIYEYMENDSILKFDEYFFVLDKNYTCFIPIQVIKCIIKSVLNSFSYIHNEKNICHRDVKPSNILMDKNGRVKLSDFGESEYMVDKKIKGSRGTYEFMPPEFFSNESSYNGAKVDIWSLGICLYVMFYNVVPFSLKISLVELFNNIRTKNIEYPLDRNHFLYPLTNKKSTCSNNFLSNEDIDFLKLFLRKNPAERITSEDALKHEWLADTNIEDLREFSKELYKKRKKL
Sequence of L-lactate dehydrogenase (Plasmodium falciparum (isolate CDC / Honduras)) (Q27743 whole entry, looked up): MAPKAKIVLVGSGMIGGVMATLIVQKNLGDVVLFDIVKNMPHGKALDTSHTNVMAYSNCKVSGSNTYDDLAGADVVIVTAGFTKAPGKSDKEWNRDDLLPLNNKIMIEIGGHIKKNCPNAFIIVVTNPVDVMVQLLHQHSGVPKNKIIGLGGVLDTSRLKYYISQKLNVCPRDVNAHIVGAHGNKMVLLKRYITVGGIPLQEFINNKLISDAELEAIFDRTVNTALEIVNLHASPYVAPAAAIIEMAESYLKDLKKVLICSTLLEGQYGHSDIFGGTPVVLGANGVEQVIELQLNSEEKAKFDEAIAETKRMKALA

| Compound | growth inhibition [1] | inhibition [2] | inhibition [3] [%] | growth inhibition [4] | outcome [5] | outcome [6] | outcome [7] | outcome [8] |
| --- | --- | --- | --- | --- | --- | --- | --- | --- |
| O=C(NCCOc1ccccc1)[C@H](Cc1ccccc1)Nc1ccnc(NCC2CCCCC2)n1 | 73% (active) | 80% (active) | 5 | 96% (active) | inactive | inactive | inactive | inactive |
| CC(C)C[C@H](NC(=O)c1cc2ccccc2s1)C(=O)N[C@H]1CCN(Cc2ccc(I)c(OCCN3CCCC3)c2)C1 | 88% (active) | 3% | -1 | 92% (active) | inactive | inactive | inactive | inactive |
| O=C(NCCN1CCC(NC(=O)c2ccc(-c3ccccn3)s2)CC1)c1cccc(C(F)(F)F)c1 | 24% | 4% | -4 | 97% (active) | inactive | inactive | inactive | inactive |
| Cc1ccc(C(=O)Nc2ccc(OC3CCN(CCC(C)C)C3)c(Cl)c2)cc1 (stereo not given) | 38% | 63% (active) | 0 | 83% (active) | inactive | inactive | inactive | inactive |
| COc1ccc(C=C2SC(=N)N(c3ccccc3OC)C2=O)cc1 | 95% (active) | 47% | 3 | 97% (active) | inactive | inactive | inactive | inactive |
| CCCCC(CC)C(=O)C(NC(=O)[C@H](CSC(c1ccccc1)(c1ccccc1)c1ccccc1)NC(=O)OC(C)(C)C)C(=O)OC (stereo not given in full) | 31% | 8% | 0 | 88% (active) | inactive | inactive | inactive | inactive |
| CN1CCN(CCCN(Cc2cccc(-c3ccc(CNCc4ccc5c(c4)OCO5)cc3)c2)C(=O)Nc2ccccc2)CC1 | 69% (active) | 39% | 4 | 98% (active) | inactive | inactive | inactive | inactive |
| O=C(Cn1c(CCc2cccc(F)c2F)cc(=O)c2ccccc21)N(Cc1ccc(-c2ccc(C(F)(F)F)cc2)cc1)C1CCN(CCN2CCOCC2)CC1 | 41% | 53% (active) | 4 | 101% (active) | inactive | inactive | inactive | inactive |
| COc1ccc2nc(C)cc(NN=Cc3ccc([N+](=O)[O-])cc3)c2c1 | 70% (active) | -3% | -5 | 103% (active) | inactive | inactive | inactive | inactive |
| CC(C)CNCc1ccc(-c2cccc(CN(CCN(C)C)C(=O)NCCc3ccccc3)c2)cc1 | 37% | 33% | -6 | 91% (active) | inactive | inactive | inactive | inactive |
| COc1ccc2nc(/C=C/c3cccc4ccc(C)nc34)[nH]c2c1 | 77% (active) | 25% | -1 | 98% (active) | inactive | inactive | inactive | inactive |
| Nc1nc(N)c2c(ccc3c2ccn3CC2CC2)n1 | 3% | 46% | -4 | 96% (active) | inactive | inactive | inactive | inactive |
| CCOC(=O)c1ccc(NC(=O)N(Cc2ccc(-c3cccc(CN4CCNCC4)c3)cc2)C2CCN(Cc3ccccc3)CC2)cc1 | 55% (active) | 19% | 4 | 100% (active) | inactive | inactive | inactive | inactive |
| CSc1ccc2nccc(Nc3ccc(Oc4ccccc4)cc3)c2c1 | 68% (active) | 30% | -7 | 94% (active) | inactive | inactive | inactive | inactive |
| CC(CN(C)C)Oc1ccc2[nH]c(-c3cccc(OCc4ccccc4)c3)nc2c1C#N (stereo not given) | 94% (active) | 57% (active) | -2 | 101% (active) | inactive | inactive | inactive | inactive |
| COc1ccc(-c2cc3ncnc(N4CCN(CCN5CCCC5)CC4)c3s2)cc1 | 90% (active) | 22% | -2 | 98% (active) | inactive | inactive | inactive | inactive |
| NCCCCc1c(-c2ccc(Cl)c(Cl)c2)[nH]c2ccc(Cl)cc12 | 20% | 33% | -9 | 97% (active) | inactive | inactive | inactive | inactive |
| Clc1ccc(OCc2ccccc2)c(-c2nc(-c3nc4ncc(Br)cc4[nH]3)cs2)c1 | 77% (active) | -7% | -2 | 101% (active) | inactive | inactive | inactive | inactive |
| Cc1ccc2c(c1)c(C1CCN(C(=O)c3ccc([N+](=O)[O-])o3)CC1)cn2C | 76% (active) | -6% | -1 | 97% (active) | inactive | inactive | inactive | inactive |
| O=C(Nc1cccnc1)c1cc(C(=O)Nc2cccnc2)cc([N+](=O)[O-])c1 | 100% (active) | -12% | -2 | 100% (active) | inactive | inactive | inactive | inactive |
